PKM2 inh – qHTS Assay for Inhibitors of Human Muscle isoform 2 Pyruvate Kinase | purified PKM2, ATP generation, Kinase-Glo luminescence | Potency, µM (highest dose often 57.5 µM), without a hit: at the top dose activity change, negative = inhibition, usual class: inhibitors | 260,000 compounds, 0.058% hits | AID 1634, 2009; active = well fitted inhibition curve with a large enough effect; note: nearly all actives have a fitted effect of over 60% in size
Target sequence (P14618 whole entry, looked up, canonical isoform): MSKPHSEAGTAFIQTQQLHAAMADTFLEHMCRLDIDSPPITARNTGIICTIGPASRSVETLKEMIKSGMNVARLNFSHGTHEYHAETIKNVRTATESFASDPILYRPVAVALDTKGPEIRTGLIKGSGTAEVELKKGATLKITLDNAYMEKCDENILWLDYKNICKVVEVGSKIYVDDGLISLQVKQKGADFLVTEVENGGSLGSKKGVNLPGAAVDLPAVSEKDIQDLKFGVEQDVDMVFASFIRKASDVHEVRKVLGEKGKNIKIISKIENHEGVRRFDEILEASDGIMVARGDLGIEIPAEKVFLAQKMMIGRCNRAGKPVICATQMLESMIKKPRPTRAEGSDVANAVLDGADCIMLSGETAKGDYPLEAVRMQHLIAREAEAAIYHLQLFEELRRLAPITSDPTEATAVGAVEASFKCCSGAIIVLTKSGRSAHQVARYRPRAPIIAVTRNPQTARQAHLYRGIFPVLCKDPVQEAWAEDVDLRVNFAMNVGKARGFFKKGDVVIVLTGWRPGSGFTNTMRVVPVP
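Enzyme run at intermediate activity with final 0.1 mM ADP, 0.5 mM PEP (50 mM imidazole pH7.2, 50 mM KCl, 7 mM MgCl2), incubated 1 h at r.t. ATP formed read by Kinase-Glo luminescence, normalized to no-enzyme (full inhibition) and uninhibited wells.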
Numbers without * were called inactive. The entries come from a sample that favours hits as a whole. Potency is the fitted concentration of half-maximal effect.

Screening O=C(CSc1nc2ccccc2s1)Nn1cnnc1 returned PKM2 inh 51.4%.
CN(C)CCCC1(O)c2ccccc2C=Cc2ccccc21 was read as PKM2 inh -11.1%.
O=C(CSc1ccc(-c2cccnc2)nn1)Nc1ccc(F)c(F)c1 was read as PKM2 inh 35.8%.
CCOc1ccc(NS(=O)(=O)c2ccc3ncsc3c2)cc1 was read as PKM2 inh 55.5%.
Screening Cc1cccc(C)c1NC(=S)N/N=C/c1ccccc1C(=O)O returned PKM2 inh -4.4%.
For Cc1cc(N2C(=O)C=CC2=O)c([N+](=O)[O-])cc1C the results were PKM2 inh 73.3%.
`CCOc1ccc(C(=O)Nc2cc(C)ccn2)cc1` gave PKM2 inh 14.1µM*.
O=C(COc1ccccc1C(=O)N/N=C\c1ccc(O)c(O)c1)N/N=C/c1ccc(O)c(O)c1 was read as PKM2 inh 56.3%.
`COc1cc2c(cc1OC)N1C(=O)CC(OCC(=O)O)C3C4CC5(CCN5C(=O)C4=O)C2C31` (configuration not stated) gave PKM2 inh 52.3%.
`COc1ccc(NC(=O)CSc2n[nH]c(N)n2)c([N+](=O)[O-])c1` gave PKM2 inh 97.5%.
For CCCCOP(=O)(OCCCC)C1(NS(=O)(=O)c2ccccc2)C=CC(=O)c2ccccc21 (configuration not stated) the results were PKM2 inh 52.9%.
`O=S(=O)(c1ccc(OCC2CO2)cc1)c1ccc(OCC2CO2)cc1` (configuration not stated) gave PKM2 inh 71.5%.
Screening COc1ccccc1NS(=O)(=O)c1cc(NC(=O)c2[nH]c(C)c(C(C)=O)c2C)ccc1N1CCOCC1 returned PKM2 inh 71.5%.
Screening Cc1cc(-c2nnc(SCC(=O)Nc3nccs3)o2)no1 returned PKM2 inh 89.7%.
C/C(=N\NC(=O)CNc1ccccc1)c1ccccc1 was read as PKM2 inh 59.6%.
For Cn1c(/C=C/c2ccccc2)nc2ccccc21 the results were PKM2 inh 12.6µM*.
`Cn1c(=O)c2c(SCC(=O)Nc3nccs3)nc(C3CC3)nc2n(C)c1=O` gave PKM2 inh 37.0%.
`Cc1cc(C)c(NC(=O)NC(=O)c2cccc(F)c2)c(C)n1` gave PKM2 inh 30.6%.
N/C(=N\OC(=O)c1ccc(Cl)cc1)c1ccccn1 was read as PKM2 inh 7.08µM*.
CCOc1ccc(-c2ccc(SC)nn2)cc1 was read as PKM2 inh 3.16µM*.
Screening Cc1cccc(-n2nnnc2SCC(=O)Nc2cccc(S(N)(=O)=O)c2)c1 returned PKM2 inh 64.2%.
CC(=O)Oc1ccc(NC(=O)Cc2ccccc2)c(C(=O)O)c1 was read as PKM2 inh -0.6%.
Cc1occc1C(=O)N/N=C/c1ccc(N(C)C)cc1 was read as PKM2 inh 14.1µM*.
Cc1ccc(CNC(=O)C2(CC(C)C)C=CCN2C(=O)c2ccccc2)o1 (configuration not stated) was read as PKM2 inh 43.9%.
`O=S(=O)(Nc1nc2ccc(Cl)cc2s1)c1cccs1` gave PKM2 inh 68.4%.
`CCCCN(CC)CCCNC(=O)CN1C(=O)CSc2ccc(S(=O)(=O)N3CCOCC3)cc21` gave PKM2 inh 38.3%.
Screening CCc1nnc(NC(=O)CSc2nnc(-c3ccc(NS(=O)(=O)c4ccccc4)cc3)o2)s1 returned PKM2 inh 82.5%.
For CN(Cc1ccccc1)C(=O)COC(=O)c1cc(NS(=O)(=O)c2cccs2)ccc1O the results were PKM2 inh 59.0%.
Screening O=C(O)C1Nc2c(O)cc(Cl)c([N+](=O)[O-])c2C2C=CCC12 (configuration not stated) returned PKM2 inh 21.8%.
Screening Cc1ccc2c(c1)C(N1CCCC1=O)CC(c1ccco1)N2 (configuration not stated) returned PKM2 inh 14.1µM*.
Cc1cccc(N2CCN(C(=O)c3c(Cl)cnn3C)CC2)c1C was read as PKM2 inh 35.9%.
COc1ccccc1C(=O)Nc1ncc2c(n1)CC(c1ccco1)CC2=O (configuration not stated) was read as PKM2 inh 46.2%.
CCOC(=O)C1=C(Cc2ccc(C)cc2)C(=O)c2ccccc2C1=O was read as PKM2 inh 40.2%.
C/C=C/C=C\C(=O)Nc1cccc(C2=NOC3(C2)C[C@H](C(N)=O)N(C(=O)/C=C/C)C3)c1 (some centres not stated) was read as PKM2 inh 41.7%.
CCOC(=O)C(Nc1ccc2ccccc2c1)C(=O)OCC was read as PKM2 inh 30.4%.
For C(=N\n1cnnc1)/c1ccccn1 the results were PKM2 inh -9.3%.
Screening O=C(CCCc1c[nH]c2ccccc12)N1CCN(S(=O)(=O)c2cccs2)CC1 returned PKM2 inh 126.9%.
`CCCCc1n(CC(=O)c2ccc(Cl)cc2)c2ccccc2[n+]1C` gave PKM2 inh -6.7%.
Screening CC(=O)Nc1cccn(Cc2c(Cl)cccc2Cl)c1=O returned PKM2 inh 35.8%.
CCOc1cc(S(=O)(=O)n2nc(C)cc2C)ccc1Br was read as PKM2 inh 73.9%.
`O=C(Nc1ccc(NC(=S)NC(=O)c2cccs2)cc1)c1ccco1` gave PKM2 inh 107.8%.
Screening Cc1occc1C(=O)O/N=C(\N)c1ccccc1 returned PKM2 inh 7.08µM*.
